In the library only some 6.7% were active in any assay of this set; here they are far more common.
T cruzi growth-1: T. cruzi intracellular proliferation inhibitors, primary screen, cell-based, beta-gal Tulahuen parasites, NIH3T3 host, luminescence. T. cruzi beta-gal in NIH3T3, GalScreen luminescence, 90 h. inhibition, % at 8.34 µM. 5.9% of 77,000 active;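 active = mean inhibition above about 93%, with at least 55% of replicates each passing it, limit read from the data, passing the limit was not always enough; inconclusive = only one of those two conditions holds; inactive = neither condition holds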
C diff HTS: C. difficile growth inhibitors, primary screen, HTS. growth activity, negative = inhibition, % at 16 µg/mL (by protocol). Clostridium difficile clinical isolate growth, OD600, 24 h; active compounds read low. 0.25% of 86,000 active. AID 1259249, 2017;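 active = mean growth activity at or below -80% and every replicate also at or below -80%; inconclusive = mean at or below -80% but some replicate above -80%; inactive = mean growth activity above -80%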;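 also: 0% = DMSO wells and -100% = levofloxacin 16 µg/mL wells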
Pf Dd2 growth: P. falciparum Dd2 growth inhibitors, primary screen, SYBR Green fluorescence, single dose replicates | 72 h; active compounds read low | activity change, % at 10 µM | 2.3% of 94,000 active | AID 1159554, 2015; in the data active = activity change below about -80%; inconclusive = no clear call, values can overlap the other calls
T cruzi growth-2: T. cruzi intracellular proliferation inhibitors, confirmation, cell-based, NIH3T3 host, beta-gal parasite, luminescence, cherry-pick; T. cruzi beta-gal in NIH3T3, GalScreen luminescence, 90 h; inhibition, % at 8.35 µM; 72% of 5,600 active; shares compounds with T cruzi growth-1; AID 651739, 2012;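 active = mean replicate inhibition above about 95% and at least 55% of replicates individually reaching it, limit read from the data; inconclusive = only one of the two criteria is met; inactive = neither criterion is met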
T cruzi growth-3: inhibitors of intracellular T. cruzi replication, confirmation, NIH3T3 host cells, beta-gal parasites, cherry-pick, set 2; shares compounds with T cruzi growth-1; T. cruzi beta-gal in NIH3T3, GalScreen luminescence, 90 h; inhibition, % at 2.09 µM; 21% of 5,600 active;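 active = mean inhibition above about 95%, with at least 55% of replicates also reaching it, limit read from the data; inconclusive = meets just one of the two conditions; inactive = meets neither condition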;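 also: plate controls were neutral control median for no effect and positive control median for full effect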
3T3 cytotox: cytotoxicity in mouse NIH/3T3 fibroblasts, confirmation, cytotoxicity control for T. cruzi proliferation inhibitor project, cell-based, cherry-pick, single point; shares compounds with T cruzi growth-1; NIH/3T3 viability, CellTiter-Glo ATP luminescence, 90 h; cytotoxicity (signal decrease), % at 8.35 µM; 14% of 5,600 active;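 active = mean signal decrease across replicates above about 35% based on untreated-well scatter, with enough replicates individually passing, limit read from the data; inconclusive = no rule stated though some were filed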;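 also: 0% = median of neutral control wells and 100% = median of positive control wells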
3T3 cytotox 2: NIH/3T3 fibroblast cytotoxicity, confirmation, cytotoxicity control, cell-based, cherry-pick, single point, set 2; shares compounds with T cruzi growth-1; AID 651744, 2012; inhibition, % at 24.9 µM; NIH/3T3 viability, CellTiter-Glo ATP luminescence, 90 h; 56% of 5,600 active;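 active = mean loss of cell viability signal at or above a set limit, and enough replicates individually reaching it; inconclusive = meets only the mean limit or only the replicate share; inactive = meets neither condition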;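 also: 0% = median of neutral control wells and 100% = median of positive control wells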
Numbers without * were called inactive; ? = inconclusive; . = no result given.

SMILES | T cruzi growth-1 | C diff HTS | Pf Dd2 growth | T cruzi growth-2 | T cruzi growth-3 | 3T3 cytotox | 3T3 cytotox 2
Cc1ccc(S(=O)(=O)N(C)C[C@H]2Oc3cc(C4=CCCC4)ccc3S(=O)(=O)N([C@@H](C)CO)C[C@H]2C)cc1 | . | 3 | -23 | . | . | . | .
CC(C)C#Cc1cnc2c(c1)C(=O)N([C@@H](C)CO)C[C@@H](C)[C@H](CN(C)Cc1cncnc1)O2 | -9 | -1 | 34 | . | . | . | .
C[C@@H]1CCCCO[C@@H](CN(C)C(=O)Nc2ccc(C(F)(F)F)cc2)[C@H](C)CN([C@@H](C)CO)C(=O)c2cc(NC(=O)Cc3ccccc3)ccc2O1 | 122* | 3 | -46 | 108* | 93 | 26 | 43*
COc1ccc(S(=O)(=O)N(C)C[C@H]2OCCCC[C@H](C)Oc3ccc(NC(=O)Nc4c(C)noc4C)cc3C(=O)N([C@H](C)CO)C[C@H]2C)cc1 | 19 | 0 | -74 | . | . | . | .
C[C@@H]1CN([C@@H](C)CO)C(=O)Cc2cc(N(C)C)ccc2O[C@H]1CN(C)Cc1ccc(Cl)c(Cl)c1 | 107* | 12 | 3 | 110* | 64 | 11 | 107*
C[C@H]1CN([C@@H](C)CO)C(=O)c2cccc(NC(=O)c3ccc(-c4nccs4)cc3)c2O[C@H]1CN(C)C(=O)Nc1cccc2ccccc12 | -63 | -3 | 12 | . | . | . | .
C[C@H]1CN([C@@H](C)CO)S(=O)(=O)c2ccc(-c3cncnc3)cc2O[C@@H]1CN(C)Cc1ccncc1 | 42 | 2 | -1 | . | . | . | .
CCC(=O)N1C[C@H](C)[C@@H](OC)CN(C)C(=O)c2ccc(NC(=O)c3cnccn3)cc2OC[C@H]1C | 15 | . | -13 | . | . | . | .
CN1C(=O)c2cc(NC(=O)c3cccs3)ccc2OC[C@H]2O[C@@H](CC(=O)NCC(F)(F)F)CC[C@@H]21 | -10 | -3 | -11 | . | . | . | .
C[C@H](CO)N1C[C@H](C)[C@H](CN(C)C(=O)Nc2ccc3c(c2)OCO3)Oc2ncc(-c3cc4ccccc4o3)cc2C1=O | . | 2 | -71 | . | . | . | .
O=C(CN1CCOCC1)N[C@@H]1CC[C@@H](CCn2cc(C3CCCC3)nn2)O[C@H]1CO | . | -6 | -6 | . | . | . | .
C[C@@H]1CN([C@H](C)CO)C(=O)c2cccc(NC(=O)C3CCCCC3)c2O[C@H]1CN(C)C(=O)Nc1ccc(F)cc1 | -7 | 2 | -6 | . | . | . | .
C[C@@H]1CN([C@@H](C)CO)C(=O)c2cc(NC(=O)Nc3ccc(C(F)(F)F)cc3)ccc2O[C@@H](C)CCCCO[C@@H]1CN(C)Cc1ccc(C(F)(F)F)cc1 | 95* | 3 | -71 | 102* | 105* | -4 | -33
C[C@@H]1CN([C@@H](C)CO)S(=O)(=O)c2ccc(C#Cc3ccccc3)cc2O[C@H]1CN(C)C(=O)Nc1ccccc1 | 123* | 3 | -65 | 98* | 108* | 40* | 36*
Cc1noc(C)c1S(=O)(=O)N(C)C[C@@H]1Oc2ccc(NC(=O)Nc3cccc4ccccc34)cc2CC(=O)N([C@@H](C)CO)C[C@H]1C | 24 | -4 | -47 | . | . | . | .
CN(C)C(=O)c1ccc(-c2ccc([C@@H]3[C@@H](CO)N(C(=O)C4CC4)[C@H]3C#N)cc2)cc1 | 67 | 1 | -14 | . | . | . | .
C[C@@H]1CN([C@H](C)CO)C(=O)c2cc(NS(=O)(=O)c3ccc(Cl)cc3)ccc2O[C@H]1CN(C)Cc1ccc(C(F)(F)F)cc1 | 80 | 25 | -11 | . | . | . | .
OC[C@H]1[C@H](c2ccc(-c3ccccc3F)cc2)[C@@H]2CN(Cc3cccnc3)CCCCN12 | 33 | 3 | -40 | . | . | . | .
Cc1ccc(S(=O)(=O)N(C)C[C@H]2OCCCC[C@@H](C)Oc3ccc(NS(=O)(=O)c4ccccc4)cc3C(=O)N([C@@H](C)CO)C[C@@H]2C)cc1 | ? | 8 | -46 | 105* | 61 | 6 | 32*
Cc1noc(C)c1S(=O)(=O)Nc1ccc2c(c1)CC(=O)N([C@@H](C)CO)C[C@@H](C)[C@H](CN(C)S(=O)(=O)c1cn(C)cn1)O2 | 2 | 2 | 0 | . | . | . | .
COc1ccc(NC(=O)Nc2ccc3c(c2)C(=O)N([C@H](C)CO)C[C@@H](C)[C@@H](CN(C)Cc2ccccc2)OCCCC[C@@H](C)O3)cc1 | 103* | -6 | -73 | 111* | 83 | 8 | 53*
C[C@@H]1CN([C@H](C)CO)C(=O)c2c(c3ccccc3n2C)-c2ccccc2CO[C@@H]1CN(C)S(=O)(=O)c1ccccc1F | 87 | 1 | -71 | . | . | . | .
C/C=C/c1ccc([C@H]2[C@@H](CO)N3CCCCN(S(=O)(=O)c4ccccc4)C[C@@H]23)cc1 | 102* | 2 | 20 | 100* | -16 | 4 | 2
Cc1ccccc1S(=O)(=O)N1[C@@H](C#N)[C@@H](c2ccc(-c3ccccc3)cc2)[C@@H]1CO | 102* | 13 | -28 | 101* | 103* | 50* | 73*
C[C@@H]1CN([C@@H](C)CO)C(=O)c2cccc(NC(=O)c3ccncc3)c2O[C@H]1CN(C)Cc1ccccc1 | 64 | -2 | -15 | . | . | . | .
CN1C(=O)c2cc(NC(=O)c3cccc(F)c3)ccc2OC[C@H]2O[C@@H](CC(=O)NCC3CCCCC3)CC[C@H]21 | 88 | 0 | . | . | . | . | .
N#C[C@H]1[C@@H](c2ccc(C#Cc3ccc(F)cc3)cc2)[C@H](CO)N1C(=O)Nc1ccc(F)cc1 | 88 | 3 | -31 | . | . | . | .
N#C[C@@H]1[C@@H](c2ccc(C3=CCCCC3)cc2)[C@@H](CO)N1S(=O)(=O)c1ccccc1 | 96* | 9 | -38 | 102* | 56 | 55* | 60*
O=C(C[C@H]1CC[C@H]2[C@@H](COC[C@@H](O)CN2S(=O)(=O)c2ccc(F)cc2)O1)NCc1ccc(Cl)c(Cl)c1 | 42 | 1 | -9 | . | . | . | .
O=C(NCC[C@H]1CC[C@H](NC(=O)C2CCOCC2)[C@@H](CO)O1)Nc1ccc(Cl)cc1 | -47 | 0 | 12 | . | . | . | .
